# According to PubChem BioAssay AID1159580 (chemical genetic matrix, 2015):
# About 2,000 (36%) of roughly 5,500 compounds were called active. Not shown: some 18% with an inconclusive outcome. The list shows a part of the results. A number with no mark means an inactive call. Cut-off read from the data, not from the text of the source: active = normalized growth mostly below about 0.91 (no sharp cut-off); inconclusive = no clear call, values can overlap the other calls; inactive = mostly above about 0.92.
# Assay: chemical genetic growth profiling, strain panel (AID 1159580);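 note: tested at 20 µM; growth read once vehicle control cultures reached saturation at 30 °C; 1 = growth at the plate median or of vehicle wells; lower values mean less growth of the strain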
# Details: S. cerevisiae deletion strains, growth OD
smiles,measurement,setting,value
CC1CC[C@]2(NC1)O[C@H]1CC3C4CC[C@H]5C[C@@H](O)CC[C@]5(C)C4CC[C@]3(C)[C@H]1[C@@H]2C (stereo partly specified),normalized growth,"locus YJR066W, strain TOR1, active compounds read low",0.471 (active)
same,normalized growth,"locus YKL009W, strain mrt4, active compounds read low",0.252 (active)
same,normalized growth,"locus YKL068W, active compounds read low",0.135 (active)
same,normalized growth,"locus YKL085W, strain MDH1 (second series), active compounds read low",0.0926 (active)
same,normalized growth,"locus YKL085W, strain MDH1, active compounds read low",0.0926 (active)
same,normalized growth,"locus YKL160W, strain elf1, active compounds read low",0.0907 (active)
same,normalized growth,"locus YKR001C, strain vps1, active compounds read low",0.0755 (active)
same,normalized growth,"locus YKR026C, strain gcn3, active compounds read low",0.223 (active)
same,normalized growth,"locus YKR091W, strain srl3, active compounds read low",0.12 (active)
same,normalized growth,"locus YLL001W, strain dnm1, active compounds read low",0.109 (active)
same,normalized growth,"locus YLL026W, active compounds read low",0.0788 (active)
same,normalized growth,"locus YLL041C, strain sdh2, active compounds read low",0.0915 (active)
same,normalized growth,"locus YLR027C, strain aat2, active compounds read low",0.0814 (active)
same,normalized growth,"locus YLR039C, strain RIC1, active compounds read low",0.229 (active)
same,normalized growth,"locus YLR058C, strain SHM2, active compounds read low",0.0708 (active)
same,normalized growth,"locus YLR102C, strain apc9, active compounds read low",0.0841 (active)
same,normalized growth,"locus YLR113W, strain HOG1, active compounds read low",0.557 (active)
same,normalized growth,"locus YLR221C, strain rsa3, active compounds read low",0.077 (active)
same,normalized growth,"locus YLR258W, strain gsy2, active compounds read low",0.0908 (active)
same,normalized growth,"locus YLR262C, strain YPT6 (second series), active compounds read low",0.323 (active)
same,normalized growth,"locus YLR268W, strain sec22, active compounds read low",0.0945 (active)
same,normalized growth,"locus YLR320W, strain mms22, active compounds read low",0.0887 (active)
same,normalized growth,"locus YLR330W, strain CHS5, active compounds read low",0.0602 (active)
same,normalized growth,"locus YLR342W, strain FKS1 (second series), active compounds read low",0.0855 (active)
same,normalized growth,"locus YLR342W, strain FKS1, active compounds read low",0.0932 (active)
same,normalized growth,"locus YLR357W, strain rsc2, active compounds read low",0.383 (active)
same,normalized growth,"locus YLR370C, strain arc18, active compounds read low",0.0901 (active)
same,normalized growth,"locus YLR371W, strain rom2, active compounds read low",0.0788 (active)
same,normalized growth,"locus YLR384C, strain iki3, active compounds read low",0.213 (active)
same,normalized growth,"locus YLR418C, strain cdc73, active compounds read low",0.141 (active)
same,normalized growth,"locus YML016C, strain PPZ1, active compounds read low",0.0661 (active)
same,normalized growth,"locus YML032C, strain rad52, active compounds read low",0.105 (active)
same,normalized growth,"locus YML120C, strain ndi1, active compounds read low",0.0802 (active)
same,normalized growth,"locus YML124C, strain tub3, active compounds read low",0.0853 (active)
same,normalized growth,"locus YMR058W, strain fet3, active compounds read low",0.113 (active)
same,normalized growth,"locus YMR078C, strain ctf18, active compounds read low",0.0791 (active)
same,normalized growth,"locus YMR125W, strain sto1, active compounds read low",0.102 (active)
same,normalized growth,"locus YMR129W, active compounds read low",0.0908 (active)
same,normalized growth,"locus YMR205C, strain PFK2, active compounds read low",0.124 (active)
same,normalized growth,"locus YMR223W, strain ubp8, active compounds read low",0.0843 (active)
same,normalized growth,"locus YMR231W, strain pep5, active compounds read low",0.106 (active)
same,normalized growth,"locus YMR263W, strain SAP30, active compounds read low",0.0847 (active)
same,normalized growth,"locus YMR307W, strain GAS1, active compounds read low",0.145 (active)
same,normalized growth,"locus YNL067W, strain RPL9B, active compounds read low",0.0797 (active)
same,normalized growth,"locus YNL071W, strain lat1, active compounds read low",0.0674 (active)
same,normalized growth,"locus YNL183C, strain NPR1, active compounds read low",0.561 (active)
same,normalized growth,"locus YNL209W, strain ssb2, active compounds read low",0.383 (active)
same,normalized growth,"locus YNL233W, strain BNI4, active compounds read low",0.0735 (active)
same,normalized growth,"locus YNL248C, strain rpa49, active compounds read low",0.101 (active)
same,normalized growth,"locus YNL250W, strain rad50, active compounds read low",0.104 (active)
same,normalized growth,"locus YNL271C, strain bni1, active compounds read low",0.103 (active)
same,normalized growth,"locus YNL298W, strain CLA4, active compounds read low",0.081 (active)
same,normalized growth,"locus YNL307C, strain MCK1, active compounds read low",0.0717 (active)
same,normalized growth,"locus YNL322C, strain KRE1 (second series), active compounds read low",0.131 (active)
same,normalized growth,"locus YNL322C, strain KRE1, active compounds read low",0.0664 (active)
same,normalized growth,"locus YNR049C, strain mso1, active compounds read low",0.0984 (active)
same,normalized growth,"locus YNR052C, strain pop2, active compounds read low",0.103 (active)
same,normalized growth,"locus YOL006C, strain TOP1, active compounds read low",0.15 (active)
same,normalized growth,"locus YOL012C, strain htz1",0.203
same,normalized growth,"locus YOL147C, strain pex11, active compounds read low",0.0685 (active)
same,normalized growth,"locus YOR001W, strain rrp6, active compounds read low",0.105 (active)
same,normalized growth,"locus YOR061W, strain CKA2, active compounds read low",0.117 (active)
same,normalized growth,"locus YOR069W, strain VPS5, active compounds read low",0.0792 (active)
same,normalized growth,"locus YOR070C, strain gyp1, active compounds read low",0.0794 (active)
same,normalized growth,"locus YOR080W, strain dia2, active compounds read low",0.111 (active)
same,normalized growth,"locus YOR083W, strain WHI5, active compounds read low",0.198 (active)
same,normalized growth,"locus YOR106W, strain vam3, active compounds read low",0.143 (active)
same,normalized growth,"locus YOR136W, strain idh2, active compounds read low",0.0918 (active)
same,normalized growth,"locus YOR144C, strain elg1, active compounds read low",0.0753 (active)
same,normalized growth,"locus YOR184W, strain ser1, active compounds read low",0.0768 (active)
same,normalized growth,"locus YOR231W, strain MKK1, active compounds read low",0.573 (active)
same,normalized growth,"locus YOR265W, strain rbl2, active compounds read low",0.106 (active)
same,normalized growth,"locus YOR270C, strain vph1, active compounds read low",0.111 (active)
same,normalized growth,"locus YOR290C, strain snf2, active compounds read low",0.108 (active)
same,normalized growth,"locus YOR316C, strain cot1, active compounds read low",0.0772 (active)
same,normalized growth,"locus YPL051W, strain arl3, active compounds read low",0.182 (active)
same,normalized growth,"locus YPL078C, strain atp4, active compounds read low",0.0844 (active)
same,normalized growth,"locus YPL106C, strain sse1, active compounds read low",0.175 (active)
same,normalized growth,"locus YPL240C, strain hsp82, active compounds read low",0.084 (active)
same,normalized growth,"locus YPL241C, strain CIN2, active compounds read low",0.0689 (active)
same,normalized growth,"locus YPL256C, strain CLN2, active compounds read low",0.604 (active)
same,normalized growth,"locus YPR119W, strain clb2, active compounds read low",0.0896 (active)
same,normalized growth,"locus YPR141C, strain kar3, active compounds read low",0.176 (active)
same,normalized growth,"locus YPR163C, strain tif3, active compounds read low",0.0892 (active)
same,normalized growth,"locus YPR167C, strain met16, active compounds read low",0.0808 (active)
same,normalized growth,"strain wtn01, active compounds read low",0.0731 (active)
